From PubChem BioAssay
Sampled rows, rich in hits. Any-hit rate of the full collection: about 6.6%.
TGFb SMAD3 inh: inhibitors of TGF-b signaling. HepG2 CAGA-GFP TGF-b/SMAD3 reporter, GFP fluorescence, 18 h; TGF-beta stimulated, 500 pg/mL final. Potency, µM (titrated, usually from 46.1 µM), for inactives: top-dose activity, negative = inhibition, usual class: inhibitors. 1.2% of 410,000 active. AID 588855; also: % is scaled to controls: 0 for no effect and ±100 for the full control effect; nearly all actives have a fitted effect of over 65% in size
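HEPG2 CAGA-GFP reporter cells (1000/well, DMEM with 1% FBS) received compounds, then recombinant TGF-beta at 500 pg/mL final for 18 hours at 37 degrees C. Per-cell GFP summed per well was normalised to unstimulated and stimulated DMSO controls before curve fitting.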
KB-V1 MDR tox: KB-V1 MDR subline cytotoxicity; KB-V1 MDR cells viability, CellTiter-Glo, 72 h; Potency, µM (titrated, usually from 46.1 µM), hits mostly cytotoxic; 3.4% of 400,000 active; AID 1347076; also: % is scaled to controls: 0 for no effect and ±100 for the full control effect; nearly all actives have a fitted effect of over 60% in size
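Readout: CellTiter-Glo luminescence, 10 min after addition. Cells: KB-V1 MDR subline, 72 h at 37 degrees C with compound. Analysis: corrected, normalized data fitted to concentration-effect curves.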
KB-3-1 tox: kills parental KB-3-1 adenocarcinoma cells; KB-3-1 viability, CellTiter-Glo ATP luminescence, 72 h; 1.4% of 400,000 active; Potency, µM (doses to about 46.1 µM), usual class: cytotoxic; also: % is scaled to controls: 0 for no effect and ±100 for the full control effect; nearly all actives have a fitted effect of over 60% in size
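Using CellTiter-Glo luminescence, growth of non-resistant KB-3-1 adenocarcinoma cells is assessed 72 h after pin-tool compound addition at 37 °C. Normalized responses across the concentration series yield fitted curves.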
HT1080NT lethal: kills 2HG-producing HT-1080-NT fibrosarcoma cells. Potency, µM (top dose mostly 46.1 µM), without a hit: at the highest dose activity, negative = less viability, most hits filed as cytotoxic. 1.6% of 360,000 active. HT-1080-NT fibrosarcoma viability, CellTiter-Glo ATP luminescence, 48 h;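 also: NT is the 2HG producing partner of a matched IDH1 knockdown line; 0% = DMSO-treated cells and -100% = media-only wells without cells; nearly all actives have a fitted effect of over 55% in size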
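Luminescent CellTiter-Glo readout after 48 hours of compound exposure at 37 degrees C defined viability of HT-1080-NT cells. Activity was normalized to DMSO wells and cell-free media wells; concentration-response curves were fitted and assigned curve classes.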
HT1080 IDH1KD tx: HT-1080 IDH1 knockdown cell toxicity (counter line) | 2% of 360,000 active | HT-1080 IDH1 knockdown viability, ATP luminescence, 48 h | Potency, µM (highest dose often 46.1 µM), without a hit: top-dose activity, negative = toxicity, hits mostly cytotoxic;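 also: 0% = DMSO wells and -100% = cell-free medium wells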
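% activity derives from luminescence (CellTiter-Glo), normalised to DMSO and no-cell wells. HT-1080-IDH1KD cells, 750/well, had 48 h compound exposure at 37 °C.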
HepG2 tox: kills HepG2 cells in TGF-b inhibitor counter-screen | HepG2 CAGA-GFP viability, ATP luminescence, 18 h | Potency, µM (doses to about 46.1 µM), for inactives: top-dose activity change, negative = cytotoxicity, usual class: cytotoxic | 0.76% of 410,000 active
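HepG2 CAGA-GFP cells (1000/well, DMEM with 1% FBS) received compound, then TGF-beta at 500 pg/mL final, and were incubated 18 hours at 37 degrees C. Viability was read by CellTiter-Glo luminescence. Media-only wells were set as complete cell-killing and DMSO as no toxicity.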
An asterisk follows results filed as active; i = inactive; ? = inconclusive; nt = no result given; [ ] = another dose, or the depositor's remark. Calls follow the shape of the dose curve; as a rule, active = well fitted curve in the direction sought with a large enough effect; inconclusive = small, poorly fitted or top-dose-only effect, or another doubt; inactive = no such curve, though single readings can be large; an effect the other way counts as inactive or inconclusive. Potency is read from the fitted curve at half-maximal effect.

SMILES	TGFb SMAD3 inh	KB-V1 MDR tox	KB-3-1 tox	HT1080NT lethal	HT1080 IDH1KD tx	HepG2 tox
CCCCNC(=O)c1ccc2c(c1)N=C(CC)c1ccccc1S2	-20%	18µM*	?	nt	nt	0%
O=C(NCCc1ccc(Cl)cc1)C(=O)NCC(c1ccc2c(c1)OCO2)N1CCOCC1 (stereo not given)	-10%	nt	nt	nt	nt	-16%
CCOC(=O)/C(=C\c1ccc(N2CCC(c3ccccc3)=N2)cc1)C(C)=O	6%	nt	nt	5%	1%	5%
CC(=O)N1c2ccc(S(=O)(=O)NCC3CCC(C(=O)Nc4ccc(C)cc4)CC3)cc2CC1C (stereo not given)	-5%	nt	nt	nt	nt	-15%
C=CCn1c(SCc2ccc(Cl)cc2)nc2c1c(=O)[nH]c(=O)n2C	16%	16µM*	i	-28%	-3%	1%
CCN(CC)C(=O)Cn1c(=O)c2ccccc2n2c(=S)sc(-c3cccc(C)c3)c12	-4%	2.9µM*	i	0%	-1%	-2%
COc1ccc(COc2cc(-c3cccc(OC)c3)nc3ccc(NC(=O)c4ccccc4)cc23)cc1	-3%	i	16µM*	?	23µM*	-1%
COc1cccc(C(=O)Nc2nnc(S(=O)(=O)N3CCCc4ccccc43)s2)c1	?	i	i	nt	nt	-50%
CC1CCC(C(C)C)C(OCC(O)CNC(C)c2ccccc2)C1 (stereo not given)	?	21µM*	?	15µM*	?	-87%
O=c1ccc2cc3c(-c4ccccc4)coc3cc2o1	2%	6.5µM*	18µM*	-18%	-5%	-16%
Clc1ccc(-c2nnc(-c3ccc4ccccc4c3)o2)cc1	5%	i	i	9%	15%	-2%
COc1ccc(NC(=O)COc2cccc3c2OC(C)(C)C3)cc1OC	-13%	i	i	-11%	0%	-11%
O=c1[nH]c(=O)n(C(c2ccccc2)c2ccccc2)cc1Br	-7%	i	i	0%	9%	15%
O=C1C(C=Nc2ccccc2O)=C(O)c2ccccc21	-27%	i	i	6.3µM*	6.3µM*	-14%
Cc1ccccc1CSCCNC(=O)CN(c1ccccc1)S(=O)(=O)N(C)C	28%	16µM*	?	nt	nt	-19%
CSc1ccc(NC(=O)C2(C)CCN2C(=O)c2sccc2C)cc1 (stereo not given)	15%	i	i	5%	-7%	-1%
CCOc1ccc(C(=O)c2cn(CC(=O)Nc3ccc(Cl)cc3)c3cc4c(cc3c2=O)OCCO4)cc1	-17%	i	?	nt	nt	-10%
Cc1cc(SCC(=O)Nc2cccc(S(=O)(=O)NC3=NCCCCC3)c2)nc2ccccc12	11µM*	?	?	0%	-8%	-35%
CCOc1ccc(C(C)NC(=O)c2ccccc2F)cc1 (stereo not given)	5%	16µM*	i	7%	0%	8%
COc1ccc(C(=O)CC(=O)C(=O)Nc2ccccc2)cc1	10%	i	i	0%	-1%	17%
Oc1cccc(-c2sc3ccccc3c2-c2ccc(OCCN3CCCCC3)cc2)c1	nt	i	?	21µM*	12µM*	nt
CCCCOc1ccc(CSC(=N)N)cc1Cl	?	i	i	18µM*	15µM*	-176%
COc1cc(C(=O)NCC2(N(C)C)CCCCC2)ccc1OCc1ccccc1	10%	i	i	?	9.2µM*	-25%
CCOC(=O)Cn1c(-c2cccnc2Cl)nc2cc(Cl)c(Cl)cc21	-10%	21µM*	i	-13%	-28%	-24%
CCOC(=O)c1ccc(NC(=S)N(CCCN2CCCCC2)Cc2ccco2)cc1	0.63µM*	i	i	?	?	-26%
SMILES	TGFb SMAD3 inh	KB-V1 MDR tox	KB-3-1 tox	HT1080NT lethal	HT1080 IDH1KD tx	HepG2 tox
CCCOc1ccc(CNC(=O)CN2C(=O)c3cccnc3Oc3ccc(C)cc32)cc1	0%	i	i	nt	nt	-19%
CCCn1c(SCc2nc(-c3ccccc3C)no2)nnc1-c1ccc(Cl)cc1	?	i	i	nt	nt	-25%
CCCc1cc(N2CCCC(C(=O)NCc3ccc4c(c3)OCO4)C2)n2ncnc2n1 (stereo not given)	2%	i	i	0%[9.24 µM]	-4%	4%
CC1(C(=O)NCc2ccccc2Br)CCN1C(=O)CCc1ccc(Cl)cc1Cl (stereo not given)	?	?	?	?	?	-16%
Nc1nc2[nH]cc(CCc3ccc(C(=O)N[C@@H](CCC(=O)O)C(=O)O)cc3)c2c(=O)[nH]1	-14%	i	i	nt	nt	-7%
Cc1ccc(S[C@@H](CCN2CC[C@H](NC(=O)OCc3ccccc3)CCC2=O)c2ccccc2)cc1	10µM*	?	i	-20%	-4%	-2%
COc1ccccc1NC(=O)c1cc2c([nH]c1=O)CC(C)(C)CC2=O	0%	i	i	nt	nt	5%
COc1ccc(NC(=O)CN(C)CC(=O)NC2CCC(C)CC2)cc1 (stereo not given)	-19%	21µM*	i	-5%	16%	-9%
Cc1cccc(Cn2nnc3c2C(=O)c2ccccc2C3=O)c1	3.2µM*	6.3µM*	?	?	?	-58%
Cc1cc(C)cc(C(=O)OCC(=O)NCc2cccs2)c1	-14%	i	?	-13%	-10%	-4%
CNC(=S)NNC(=O)c1sc2cc(C(F)(F)F)cnc2c1-c1cccnc1	-8%	i	i	-7%	-1%	-4%
COc1ccc(NC(=O)C#Cc2ccccc2)cc1	?	i	21µM*	?	?	27%
Nc1ccc(Nc2ccccc2)c(Cl)c1	-13%	i	i	-19%	-7%	-13%
